# Assay results: publication PMC4336329 (PLoS ONE, 2015)
# The whole screen tested about 310,000 compounds, of which about 14,000 (4.5%) showed an effect of 50% or more. Effects have a minus sign here. This excerpt belongs to a sample that is enriched for strong results.
# Molecular target: human ether-à-go-go-related gene (hERG) potassium channel (human, UniProt Q12809)
# Assay: primary screen, population patch clamp on CHO cells stably expressing hERG; higher = less effect of the substance
# 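Further: peak tail current of the secondary pulse compared with the same well before compound.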
# Sequence of human ether-à-go-go-related gene (hERG) potassium channel (Q12809 whole entry, looked up): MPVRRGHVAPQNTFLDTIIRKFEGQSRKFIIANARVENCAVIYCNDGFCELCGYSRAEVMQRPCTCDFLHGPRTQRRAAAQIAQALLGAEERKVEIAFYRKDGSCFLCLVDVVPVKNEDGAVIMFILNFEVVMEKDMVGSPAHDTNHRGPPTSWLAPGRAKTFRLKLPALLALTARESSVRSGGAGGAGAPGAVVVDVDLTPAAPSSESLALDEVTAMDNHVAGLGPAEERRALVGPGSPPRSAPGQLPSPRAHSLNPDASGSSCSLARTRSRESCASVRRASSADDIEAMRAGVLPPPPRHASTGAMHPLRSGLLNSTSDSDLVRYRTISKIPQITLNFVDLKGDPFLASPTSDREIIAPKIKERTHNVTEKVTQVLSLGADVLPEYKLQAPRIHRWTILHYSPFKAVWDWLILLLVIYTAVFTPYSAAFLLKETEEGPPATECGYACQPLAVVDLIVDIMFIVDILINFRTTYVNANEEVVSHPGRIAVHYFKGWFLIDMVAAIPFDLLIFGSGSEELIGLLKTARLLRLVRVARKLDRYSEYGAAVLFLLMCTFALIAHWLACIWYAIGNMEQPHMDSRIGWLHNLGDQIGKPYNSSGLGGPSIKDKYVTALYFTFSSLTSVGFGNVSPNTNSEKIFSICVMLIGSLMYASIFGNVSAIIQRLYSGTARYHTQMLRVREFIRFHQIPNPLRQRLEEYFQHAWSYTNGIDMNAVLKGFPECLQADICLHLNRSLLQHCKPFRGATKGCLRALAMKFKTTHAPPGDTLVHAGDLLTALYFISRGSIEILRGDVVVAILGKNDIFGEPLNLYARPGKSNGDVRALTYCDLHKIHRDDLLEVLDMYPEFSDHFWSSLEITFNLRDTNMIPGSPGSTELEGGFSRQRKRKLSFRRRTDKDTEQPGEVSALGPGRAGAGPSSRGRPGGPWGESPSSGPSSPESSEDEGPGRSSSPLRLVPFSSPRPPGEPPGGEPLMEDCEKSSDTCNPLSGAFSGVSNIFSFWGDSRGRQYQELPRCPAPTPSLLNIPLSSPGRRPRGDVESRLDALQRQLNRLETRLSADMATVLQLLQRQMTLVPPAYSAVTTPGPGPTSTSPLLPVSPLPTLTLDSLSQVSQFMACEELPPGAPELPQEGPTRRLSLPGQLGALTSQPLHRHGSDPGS
row,SMILES,"hERG current change (%, negative = inhibition) at 10uM"
1,COc1ccc(F)cc1C(=O)C1CCCN(Cc2cnc(C)s2)C1 (stereo not drawn),-21%
2,OCC1CCCN(Cc2cn(Cc3ccccc3)nc2-c2cc3ccccc3o2)C1 (stereo not drawn),-41.9%
3,COc1ccc(C(=O)NC2CCN(C(=S)Nc3ccccc3)CC2)cc1,12.7%
4,Cc1ccc(S(=O)(=O)N(C)C)cc1NC(=S)NC(C)CCC(C)C (stereo not drawn),-14%
5,O=C(c1ccc(Br)o1)N1CCN(Cc2ccccc2Cl)CC1,-12.6%
6,CCCc1cc(NCCN(C)C)n2c(nc3ccccc32)c1C#N,-7.73%
7,CCCNc1c(NS(=O)(=O)c2ccc(C(C)(C)C)cc2)c(=O)oc2ccccc12,10.8%
8,CCOc1ccccc1NC(=O)Cn1c(=O)c2ccccc2n(CC)c1=O,-11.7%
9,C=CCc1ccc(OCCCNCc2ccccc2)c(OC)c1.O=C(O)C(=O)O,-57.4%
10,COc1ccc(NS(=O)(=O)c2ccc(NC(=S)NC(=O)/C=C/c3ccccc3)cc2)nn1,-3.33%
11,Cc1coc2c(C)c3oc(=O)c(CCC(=O)N4C[C@H]5C[C@@H](C4)c4cccc(=O)n4C5)c(C)c3cc12,-50.6%
12,CCOC(=O)N1CCN(S(=O)(=O)c2ccc(C(=O)N(CCN(CC)CC)c3nc4c(C)cccc4s3)cc2)CC1.Cl,-24.3%
13,CCCn1nc(NC(=O)CC(C)C)c2cc3ccccc3nc21,12%
14,O=c1cc(Cc2nnc(SCc3ccccc3)n2-c2ccc(Cl)cc2)[nH]c(=O)[nH]1,0.593%
15,O=C(c1cc2ccccc2oc1=O)N1CCN(CCc2ccccc2)CC1,-71.8%
16,Cc1c(C(=O)Nc2ccc(-c3nnc4n3CCCCC4)cc2)oc2c1ccc1ccccc12,-13.8%
17,CCC(=O)Nc1cccc(NC(=O)CSc2nc3c(c(=O)n(C)c(=O)n3C)n2C)c1,18%
18,CCn1c(CNC(=O)c2ccco2)nnc1SCC(=O)Nc1cc(C)c(C)cc1Br,-16.6%
19,Cc1ccccc1SCC(=O)N1CCN(c2ccc(C(F)(F)F)cn2)CC1,-38%
20,Cc1cc2cc(CCNC(=O)c3cccc([N+](=O)[O-])c3)c(=O)[nH]c2cc1C,-47.1%
21,COc1ccccc1NS(=O)(=O)c1ccc(Cl)cc1,-19.5%
22,O=C(O)/C=C/c1cccc(NC(=O)c2ccccc2)c1,9.14%
23,COc1ccc(C/C(C)=N/NC(=O)c2ccncc2)cc1,-7.41%
24,S=C(Nc1ccc(Br)cc1Cl)NC1CCN(Cc2ccccc2)CC1,-2.37%
25,CC(=O)c1cc(CN2CCC(N3CCC(C(=O)N4CCCC4)CC3)CC2)cs1,-2.23%
26,CC(=O)n1cc([C@@H]2C=C(C(=O)O)O[C@H](OCc3ccc(CO)cc3)C2)c2ccccc21,0.587%
27,O=C(NCCO)/C(=C/c1ccc(Br)cc1)NC(=O)c1cccs1,-14%

row,SMILES,"hERG current change (%, negative = inhibition) at 10uM"
1,O=C(NC(NC(=S)Nc1ccccc1)C(Cl)(Cl)Cl)c1cccc(Cl)c1 (stereo not drawn),7.91%
2,COc1ccc(N2C(=O)C(CN3CCCCC3)C2c2ccccc2)cc1 (stereo not drawn),-12%
3,Cc1cc(CN2CCCC(CNC(=O)c3ccc(F)cc3)C2)cc(C)c1O (stereo not drawn),-24.1%
4,O=C(Nc1ccc(C(F)(F)F)cc1)C1CCN(c2cnccn2)CC1,-12.5%
5,C/C(=N\NC(=O)c1cccs1)C(C)(C)C,5.21%
6,Cc1c(C(=O)N(C)C)c2ccc(Cl)cc2n1O,15.6%
7,O=C(CSc1nc2ccsc2c(=O)n1CC1CCC(C(=O)O)CC1)c1ccc(Cl)cc1 (stereo not drawn),33.9%
8,COc1cc(NC(=O)c2ccccc2)c(OC)cc1NC(=O)CN1C(=O)NC2(CCCCC2C)C1=O (stereo not drawn),-49.8%
9,O=c1c2[nH]c3ccc(Cl)cc3c2ncn1CCN1CCCCC1,-68%
10,COc1ccc(NC(=O)c2ccc3ccccc3c2)cc1,11%
11,CSc1cccc(CN2CCCC(CNC(=O)c3ccc(F)cc3)C2)c1 (stereo not drawn),-74.1%
12,Cc1ccc(CN2C(=O)CCC2C(=O)NCCc2ccccc2)cc1 (stereo not drawn),7.99%
13,O=C(Oc1c(-c2ccccc2)c(=O)n2c3c(cccc13)CC2)c1ccco1,-62%
14,CC1CCCN(Cc2nc3c(c(=O)n(C)c(=O)n3C)n2Cc2c(F)cccc2Cl)C1 (stereo not drawn),-1.45%
15,O=C(CN1CCOCC1)N/N=C/c1ccc(-c2cccc(Cl)c2Cl)o1,-73.4%
16,CC(C)CCN1C(=O)c2ccccc2C1C(=O)NCc1cccnc1 (stereo not drawn),-16.1%
17,O=C(CN(C1CCCCC1)S(=O)(=O)c1ccccc1)NCc1cccnc1,-30%
18,CC(Oc1ccc(F)cc1)C(=O)Nc1cc(S(=O)(=O)N2CCOCC2)ccc1N1CCCCC1 (stereo not drawn),6.32%
19,COc1ccc(S(=O)(=O)Nc2ccccc2C(N)=O)cc1OC,10.1%
20,Cc1ccc([N+](=O)[O-])c(OCCN2CCNCC2)c1.O=C(O)C(=O)O,-14.6%
21,O=C(/C(C=Nc1ccc(F)cc1)=C(/O)c1ccco1)C(F)(F)F,-26.7%
22,CC(C)[C@@H](CSc1ccccc1)N1CCN(Cc2ccccc2)CCC1=O,-63.4%
23,CCOc1ccc(NC(=O)CN(C)CC(=O)Nc2cccc(Cl)c2C)cc1OCC,-10.4%
24,CCOc1ccc(N2CC(C(=O)Nc3nnc(CC)s3)CC2=O)cc1 (stereo not drawn),-53.6%
25,CCc1nnc(NC(=O)CSc2nnc(CSc3nc(C)cc(C)n3)o2)s1,3.21%
26,NC(=O)C1CCN(CC(=O)Nc2ccccc2N2CCOCC2)CC1,3.15%
27,Cc1ccc(NC(=O)CSc2nc(=O)n(CCN(C)C)c3c2CCCC3)cc1Cl,-59.8%
